We go through eight compounds from PubChem BioAssay (NCI).

The panel holds about 83,000 compounds, 20% with a hit somewhere; the sample as a whole holds those more often.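 Results are percent growth after 48 hours of single-concentration exposure. 100 means growth as in untreated cells, lower positive values show inhibition; negative values down to -100 show cell death.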 Values without a mark were called inactive. The source made the active and inactive calls. How the source made its calls: active means growth percent below 10; inactive means the rest.

What all share (assay): NCI-60 one-dose screen, 48 h (100 = growth as untreated, 0 = no growth, -100 = all killed)
Holding throughout (conditions): 10 µM unless noted

Assay [1] deals with HCT-15 colon.
In assay [2] the test system is HT29 colon.
Assay [3] deals with SNB-75 CNS.
The test system of assay [4] is SNB-19 CNS.
Assay [5] concerns U251 CNS.
The subject of assay [6] is PC-3 prostate.
The test system of assay [7] is SK-MEL-5 melanoma.
The subject of assay [8] is UACC-62 melanoma.
For assay [9], the system named is LOX IMVI melanoma.
The test system of assay [10] is SK-MEL-28 melanoma.
Assay [11] relates to SK-MEL-2 melanoma.
The test system of assay [12] is EKVX NSCLC.
Assay [13] deals with SN12C renal.
For assay [14], the system named is UO-31 renal.
The subject of assay [15] is TK-10 renal.
Assay [16] deals with ACHN renal.
Assay [17] concerns CAKI-1 renal.
For assay [18], the system named is CCRF-CEM leukemia.
Assay [19] deals with MOLT-4 leukemia.
For assay [20], the system named is A498 renal.

As to `COc1ccc(Cl)cc1Nc1nc(C(F)(F)F)ccc1C(=O)N/N=C/c1ccccc1Cl`, the growth in assay [1] was 0.947% (active); in assay [2] it was 9.32% (active); in assay [3], 50%; in [4], 9.47% (active); in [5] it was -25.8% (active); in assay [6], 5.53% (active). Also, the growth in [7] is 3.59% (active); in assay [8], 8.19% (active); in [9], -13.6% (active); in assay [10], 32.5%; in assay [11], -7.25% (active); in [12], -0.149% (active). Moreover, the growth in assay [13] was 0.596% (active); in [14], 2.9% (active); in assay [15], 15.6%; in assay [16], 3.39% (active); in assay [17] it was 11.5%; in assay [18], 7.11% (active). Also, the growth in assay [19] is 3.07% (active).

In the case of `N#C/C(=C\c1ccc(Br)cc1)c1cc2ccccc2[nH]1`, the growth in [1] was 94%; in assay [2], 109%; in assay [3] it was 104%; in assay [4], 94.5%; in assay [5] it was 95.1%; in [6], 84.7%. Also, the growth is 97.4% in assay [7]; 87.8% in [8]; 95.3% in [9]; 103% in [10]; 114% in [11]; 91% in [12]. The growth in assay [13] was 97.6%; in assay [14], 86.8%; in assay [15] it was 119%; in assay [16], 102%; in assay [17], 92.7%; in assay [18] it was -42.4% (active). For the same compound, in assay [19], the growth is 84.5%.

For `COc1cc(/C=C/c2cc(/C=C/c3ccc(O)c(OC)c3)n(C(=O)Nc3ccc(F)cc3)n2)ccc1O`, the growth in assay [1] was 10.6%; in assay [2] it was -41.8% (active); in [3], 26.9%; in assay [4], 20.2%; in [5], 13.4%; in [6] it was 9.01% (active). The growth in [7] is -8.36% (active); in [8], 2.01% (active); in assay [9], 4% (active); in [10], 16.7%; in assay [11], -27.1% (active); in assay [12], 26.9%. For the same compound, the growth in [13] is 17.9%; in [14], 14%; in assay [15] it was 38.1%; in assay [16], 20.2%; in assay [17], -7.81% (active); in assay [18], 6.82% (active). In addition, the growth in assay [19] was -3.56% (active).

Consider `CN1CCN(Cc2ccc(NC(=O)c3cncc(C#Cc4cncc5ncccc45)c3)cc2C(F)(F)F)CC1`, for which the growth is 19.7% in assay [1]; -4.72% (active) in assay [2]; 13.6% in assay [3]; 46.7% in assay [4]; 38.8% in assay [5]; 23% in assay [6]. Further, the growth in [7] was 19.1%; in [8], 5.7% (active); in assay [9], -85.7% (active); in [10], 12.4%; in assay [11], -69.1% (active); in assay [12] it was 39.2%. Besides, the growth was 21.3% in assay [13]; -10.2% (active) in assay [14]; 22% in assay [15]; 8.35% (active) in assay [16]; -19.7% (active) in [17]; 3.31% (active) in [18]. The growth in [19] is 9.12% (active).

For the compound `CCOC(=O)/C=C/c1c(C)[nH]c(=O)[nH]c1=O`, the growth in assay [1] is 21.3%; in [2], 31.4%; in assay [3], 110%; in assay [4], 93.4%; in [5], 81.2%; in assay [6], 80.9%. Further, the growth in [7] was 90.7%; in [8], 87.6%; in assay [9], 82.6%; in [10], 117%; in assay [11], 30.1%; in assay [12], 77.6%. The growth in assay [13] was 95.4%; in assay [14], 102%; in assay [15], 95.5%; in assay [16], 1.8% (active); in assay [17], 63.8%; in assay [18], 89.3%. In addition, the growth in [19] is 61.3%.

On to `CCOC(=O)c1c(NC(=O)CSc2n[nH]c3nc4ccccc4n23)sc(CC)c1C`, for which the growth in assay [1] was 97.9%; in [2], 109%; in assay [3], 95.3%; in assay [4], 103%; in assay [5] it was 97.6%; in assay [6] it was 61.5%. Also, the growth in assay [7] was 98%; in assay [8], 77.9%; in [9], 99%; in [10] it was 113%; in assay [11], 80.6%; in assay [12] it was 91.9%. Moreover, the growth in [14] is 73.4%; in assay [15], 130%; in assay [16], 96.8%; in assay [17], 108%; in assay [20], 106%; in assay [18] it was 121%. Further, in assay [19], the growth is 79.6%.

For the compound `CN1CCN(Cc2ccc(NC(=O)c3cncc(C#Cc4cncc5[nH]ncc45)c3)cc2C(F)(F)F)CC1`, the growth is 10.6% in assay [1]; 11.1% in [2]; 20% in [3]; 45.5% in assay [4]; 25.1% in assay [5]; 1.19% (active) in assay [6]. The growth in [7] was 13.2%; in assay [8] it was -49.2% (active); in [9] it was -90% (active); in assay [10] it was -15.2% (active); in assay [11], -52.4% (active); in assay [12], 26.3%. For the same compound, the growth in [13] is 8.48% (active); in assay [14] it was -25% (active); in [15], 12.5%; in assay [16], -0.725% (active); in assay [17], -52% (active); in assay [18], 7.31% (active). In assay [19], the growth was 3.77% (active).

For `CCOC(=O)C(=Cc1cccc(C#N)c1)C(=O)OCC`, the growth in [1] is 39%; in assay [2], 20%; in [3], 60.2%; in assay [4] it was 85.1%; in assay [5], 76.1%; in assay [6], 62.8%. Further, the growth in assay [7] is 85.8%; in assay [8], 53.4%; in assay [9], -44.1% (active); in [10], 50.3%; in [11] it was 59.9%; in assay [12], 82.3%. In addition, the growth is 79.8% in assay [13]; 54.3% in assay [14]; 35.9% in assay [15]; 23.7% in [16]; 79.9% in assay [17]; 28.5% in [18]. For the same compound, the growth in assay [19] was 50%.
